Source: PubChem BioAssay (ICCB-Longwood Screening Facility, Harvard Medical School)
Shown is part of a subset that was picked to be rich in hits.
Sa helicase inh: blocks Staphylococcus aureus DNA helicase | purified S. aureus helicase, fluorescence unwinding assay | inhibition, % (test concentration not listed) | actives 0.05% (n = 120,000); in the data active means inhibition above about 25%, passing the limit was not always enough
Sa growth inh: inhibitors of Staphylococcus aureus growth at 42 °C; S. aureus RN4220 growth, OD600, 20 h; hits give low values; relative growth, % (test concentration not listed); actives 0.53% (n = 170,000); AID 720641;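 active means relative growth at most 50% at the other temperature and 20+ points below 30 °C, or under 10% at both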
Large screens that a line does not name were inactive.

COc1ccc(C2=NN(C(=O)COc3ccc(-c4nnco4)cc3)C(c3ccco3)C2)cc1 (stereo not given)	none
N#CC(C#N)=NNc1ccccc1C(N)=O	Sa growth inh -0.5
Cc1nn(CCC#N)c(NC(=O)c2ccc(Cl)cc2)c1P(=O)(Nc1ccc(F)cc1)N1CCOCC1 (stereo not given)	none
COC(=O)c1ccc2[nH]c3c(c2c1)CCCC3	none
Cc1cc(O)ccc1-n1c(=O)c2cc3c(=O)n(-c4ccc(O)cc4C)c(=O)c3cc2c1=O	none
Cc1noc(C)c1C(=O)Nc1nnc(SCC(=O)O)s1	none
CCN1C(=O)c2ccccc2S(=O)c2ccc(C(=O)NCCN3CCN(Cc4ccccc4)CC3)cc21 (stereo not given)	none
O=C(CCc1cn(Cc2ccc(F)cc2)c2ccccc12)NCC1CCCO1 (stereo not given)	none
C=C(C)C1Cc2cc3ccc(=O)oc3cc2O1 (stereo not given)	none
Cc1ccc(C)n1-c1ccsc1C(=O)O	Sa growth inh 46
Cc1ccc(S(=O)(=O)N2CCc3cc(C(=O)Nc4ccc(C)c(C)c4)ccc32)cc1	none (no result: Sa helicase inh)
CCN(CC)C(=O)c1sc(NC(=S)N(C)Cc2cn(CC)nc2C)c(C(=O)OC)c1C	Sa growth inh 0.8
FC(F)Oc1ccc(N=C=S)cc1	none
Cc1ccc(C)c(-c2nnc(NC(=O)c3cccc(S(C)(=O)=O)c3)o2)c1	Sa growth inh 5.5
CC(C)Nc1ccc(Nc2ccnc3cc4ccccc4cc23)cc1	Sa helicase inh 67, Sa growth inh -1.9
O=C1N(Cc2ccccc2)c2cccc3cccc(c23)N1Cc1ccccc1	none
Cc1ccnc(SCC(=O)/C=C2\N(C)c3ccccc3C2(C)C)n1	none
Cc1ccc(C(=O)N(c2ccc(SC(F)F)cc2)c2nc3ccccc3s2)o1	none
CC(C)c1ccc(NC(=O)C2CC(=O)NC(N3CCN(c4ccccn4)CC3)=N2)cc1 (stereo not given)	none
C[C@H]1c2cccc(O)c2C(O)=C2C(=O)[C@]3(O)C(O)=C(C(N)=O)C(=O)[C@@H](N(C)C)[C@@H]3[C@@H](O)[C@@H]21	Sa growth inh -0.6 (no result: Sa helicase inh)
N#Cc1ccc(C(=O)NCc2ccccc2)cc1	none
Cc1ccc(C)c(-c2nnc(NC(=O)c3ccc(S(=O)(=O)N4CCc5ccccc54)cc3)o2)c1	Sa growth inh 1.9
O=S(=O)(c1ccccc1)c1nc(-c2cccs2)oc1N1CCCCC1	none (no result: Sa helicase inh)
CC1c2cccc(O)c2CC2=C(O)C3(O)C(O)=C(C(N)=O)C(=O)C(N(C)C)C3C(O)C21 (stereo not given)	none
CCC(C(=O)OC(C)C)n1cnc2sc3c(c2c1=O)CCC(C)C3 (stereo not given)	Sa growth inh 34
Nc1ncc(Cc2cccc(Cl)c2)s1	none
O=c1ccsn1Cc1ccccc1	Sa growth inh -0.8
CCOC(=O)c1c(C)oc2nc(CSc3nnc(-c4ccccc4)n3-c3ccc(Cl)cc3)nc(N)c12	none
COc1ccc(OCC(O)Cn2c(=N)n(CCN3CCCCC3)c3ccccc32)cc1 (stereo not given)	none (no result: Sa helicase inh)
CCC(Oc1cccc(Cl)c1)C(=O)NN1CCN(C)CC1 (stereo not given)	none
c1ccc(-c2cnc3nonc3n2)cc1	Sa growth inh 0.8
CN(C)C(=O)c1cn(-c2ccccc2)nc1-c1cccs1	none
Cc1cccc(Cc2cnc(N3C(=N)SC(C)C3=O)s2)c1 (stereo not given)	Sa growth inh 2.8
CC(=O)NC1=CC(=O)c2nonc2C1=O	Sa growth inh -0.7
O=C(Nc1c[nH]c2ccccc12)N1CCCc2ccccc21	none
CC(C)(C)C1CCc2nc(NC(=O)c3ccc([N+](=O)[O-])cc3)sc2C1 (stereo not given)	none (no result: Sa helicase inh)
CCN(Cc1ccccc1)S(=O)(=O)c1ccc(C(=O)Nc2nnc(COC)o2)cc1	Sa growth inh 5.7
NC1=CC(=O)c2ccccc2C1=O	Sa growth inh 0.6
CCNS(=O)(=O)c1ccc(CCC(=O)N2CCCCC2)cc1	none
CN(C)[C@@H]1C(=O)C(C(=O)NCN2CCCC2)=C(O)[C@@]2(O)C(=O)C3=C(O)c4c(O)cccc4[C@@](C)(O)C3CC12 (stereo not given in full)	none (no result: Sa helicase inh)
Cc1noc(C)c1C(=O)Nc1nnc(SCc2ccc(Cl)cc2)s1	Sa growth inh 4.9
C=C1c2cccc(O)c2C(O)=C2C(=O)[C@]3(O)C(O)=C(C(N)=O)C(=O)[C@@H](N(C)C)[C@@H]3[C@@H](O)[C@H]12	Sa growth inh 0.1 (no result: Sa helicase inh)
O=C1C=C(Nc2ccccc2)C(=O)c2ccccc21	none
CC(C)C(=O)Oc1cc(OC(=O)C(C)C)c2ccccc2c1	none
CC1(C)C(C(=O)O)N2C(=O)CC2S1(=O)=O (stereo not given)	Sa growth inh 27
Cc1ccc(S(=O)(=O)Nc2cncc(C(=O)N3CCc4ccccc43)c2)cc1	none
CC(C)OC(=O)c1ccc2[nH]c3c(c2c1)CCCC3	Sa growth inh 34
CC(C)CS(=O)(=O)c1oc(-c2ccc(F)cc2)nc1S(=O)(=O)c1ccccc1	Sa growth inh 1.0 (no result: Sa helicase inh)
COc1ccccc1NC(=O)CC(O)(C(F)(F)F)C(F)(F)F	none
CC(=O)NC(NC(C)=O)c1ccc2c(c1)OCO2	none
Cc1ccc(N)c(C(O)(C(F)(F)F)C(F)(F)F)c1	none (no result: Sa growth inh)
CCOCCCn1c(C)c(C)c(C#N)c1N	none
CNC(=O)c1sc(CN2C(=O)c3ccccc3S2(=O)=O)nc1C	none
O=C(COc1ccccc1Cl)N(Cc1ccco1)Cc1ccccc1F	none
Cc1ccc(Oc2ncccc2NS(C)(=O)=O)c2c1CCC2	none (no result: Sa helicase inh)
FC(F)(F)c1cc(-c2cccnc2)n[nH]1	none (no result: Sa helicase inh)
COc1ccc(CCN2COc3c(cc(Cl)c4cccnc34)C2)cc1OC	none (no result: Sa growth inh)
Cc1ccc(S(=O)(=O)CCC(=O)c2ccc(O)cc2O)cc1	Sa growth inh -0.2
Cc1c(C#N)c(N)n(Cc2cc(C(F)(F)F)cc(C(F)(F)F)c2)c1C	Sa growth inh -0.1
CN(C)c1ccc(/C=C2\SC(=O)NC2=O)cc1	none (no result: Sa growth inh)
Cc1nc(-c2c[nH]c(C(=O)O)c2)cs1	Sa helicase inh 49
CC(C)N=C(N)/N=C(\N)Nc1ccc(Cl)cc1	none (no result: Sa helicase inh)
c1nc2c3c4c(sc3ncn2n1)CCCC4	none
Oc1cccc2ccc(Nc3ccccn3)nc12	none
CC1CCc2c(sc3ncn(CC(=O)N4CCCC4)c(=O)c23)C1 (stereo not given)	none
CCOC(=O)C1CCN(C(=O)[C@H](Cc2ccccc2)N2Cc3ccccc3C2=O)CC1	none
O=C(Cc1n[nH]c(=O)c2ccccc12)OCCCn1c(=O)[nH]c2ccccc21	none
CN(c1ccccc1)S(=O)(=O)c1ccc(C(=O)Nc2nnc(C(F)(F)F)o2)cc1	Sa growth inh 3.2
CCCCC(=O)NC(c1ccco1)c1cc(Cl)c2cccnc2c1O (stereo not given)	Sa growth inh 20
CC(C)(C)C1CCc2nc(NC(=O)c3cccc(Cl)c3)sc2C1 (stereo not given)	Sa growth inh 13 (no result: Sa helicase inh)
COc1ccc(-c2cc(C(F)(F)F)nc(NCc3ccccc3)n2)cc1	none (no result: Sa helicase inh)
Cc1nc2ccccc2cc1C(=O)Nc1cccc(F)c1	none (no result: Sa growth inh)
O=C1C=C(c2ccccc2)C(=O)c2ccccc21	Sa growth inh 3.8 (no result: Sa helicase inh)
Cc1ccc2oc(=O)c3cc(C(=O)NCCN4CCCCC4C)sc3c2c1 (stereo not given)	Sa helicase inh 46
O=C(Nc1cccnc1)C(Cc1ccccc1)N1C(=O)c2ccccc2C1=O (stereo not given)	none
O=C(CSc1nc2ccccc2n1-c1ccccc1)c1ccc[nH]1	none
O=C(NC1CCCCC1)NC1CCN(CC(=O)c2ccc(Cl)cc2)CC1	none
CCOC(=O)c1ccc(Nc2nc3nonc3nc2NCc2ccco2)cc1	none
CC1COc2c(N3CCN(C)CC3)c(F)cc3c(=O)c(C(=O)O)cn1c23 (stereo not given)	Sa growth inh -0.5 (no result: Sa helicase inh)
O=C(Oc1cc(Cl)cc(Cl)c1)c1ccc(-c2ccccn2)s1	none (no result: Sa helicase inh)
CCC(=O)c1cc(Cl)cc(Cl)c1O	none
CCOC(=O)c1cn(CC)c2cc(N3CCCC3)c(F)cc2c1=O	none
O=C(c1c(Cl)nc2sccn12)N1CCOCC1	none
O=C1NC(=O)/C(=C\c2cccc(C(F)(F)F)c2)S1	Sa growth inh 7.3
O=C(Nc1nsc(-c2ccccc2)n1)c1ccc2ncsc2c1	none
